Each structure is given as a SMILES string.

Results on 35 molecules are retold here after PubChem BioAssay.
Further: test concentration not given here.

The first assay is described as follows: calcein-AM signal in unstimulated myeloma cells – cell-based, calcein-AM fluorescence, 48 h, PK04 Diversity Set, profiling panel (AID 1166).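 Further: cells grown under basal conditions without added stimulus.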 Particulars: RPMI8226 myeloma viability, higher = more signal.
As for `CN(C)CCCC[C@@H]1NC(=O)[C@@H]2C[C@H](C(=O)NCCCCCCNC(=O)CS)[C@H](c3ccc(O)cc3)N2C1=O`, the z-score is 0.381.
In the case of `CCOC(=O)C1=CC[C@@H](c2ccc(OC)cc2)N(S(=O)(=O)c2ccc(C)cc2)[C@H]1CC`, the z-score was -1.45.
On the same count and under the same terms, then `C=C(CCCC)/C(=C/C[C@H](OC(=O)c1ccncc1)c1ccc(OCCO)cc1)c1cnc2ccccc2c1`, with -0.499.
For `COC(=O)[C@@]1(Cc2ccc(F)cc2)[C@H]2c3cc(C(=O)N4CCCC4)n(Cc4cc(F)cc5c4OCOC5)c3C[C@H]2CN1C(=O)c1ccccc1`, the z-score was -1.55.
Consider `C=C(CCCC)C(=O)CC[C@H](OC(=O)c1ccccc1-c1ccccc1C(=O)O)c1ccc(OCCO)cc1`, for which the z-score was -3.37.
On to `C[N+](C)(C)CCCCNC(=O)[C@H]1C[C@H]2C(=O)N[C@@H](Cc3ccccc3)C(=O)N2[C@H]1c1cccc(OCCO)c1`, for which the z-score is -0.748.

Another assay can be described thus: JC-1 mitochondrial signal, unstimulated HepG2 cells – cell-based, JC-1 fluorescence, 24 h, 100 nL compound, profiling panel (AID 1167). Particulars: HepG2 mitochondrial potential, higher = more signal.
`COC(=O)C(CC#Cc1ccc2c(c1)[C@]1(C(=O)N2)[C@H](C(=O)NC[C@H](O)c2ccccc2)[C@H]2C(=O)O[C@H](c3ccccc3)[C@H](c3ccccc3)N2[C@@H]1c1ccccc1OCCO)C(=O)OC` came in with a z-score of -0.0353.
The same measure, in the same setting: with `CN(C)CCCNC(=O)[C@@]1(Cc2ccccc2I)c2ccccc2C(=O)N(C2CCCCC2)[C@H]1c1ccc(CO)cc1` the figure was -2.13.
For `CN1C(=O)C2C=CC(C(O)c3ccc(-c4ccccc4)s3)N(NC(=O)OC(C)(C)C)C2C1=O` (stereo unspecified), the z-score is -1.73.
The same measure, in the same setting: with `CCCNC(=O)[C@@]1(Sc2ccc(C)cc2)CC(=O)N(Cc2ccccc2Cl)[C@@H]1c1ccc(CO)cc1I` the figure was 0.377.
Same read-out and setting: with `CN(C)c1ccc(C(O)C2C=CC3C(=O)N(Cc4ccccc4)C(=O)C3N2n2cnnc2)cc1` (stereo unspecified) the figure was 0.0219; with `C[C@@H]1ON(c2ccccc2)[C@H](c2ccccc2)[C@H]1C(=O)O`, -0.246.
Same read-out and setting: with `O=C1[C@H]2C=C(I)[C@H](C[C@@H]2c2ccccc2)[C@@]12CO2` the figure was -1.74; with `C=CCC(OC(C)=O)[C@@H]1[C@@H](N(Cc2ccc(-c3cccc(C(F)(F)F)c3)o2)C(=O)c2ccc(-c3ccccc3)cc2)c2cc(OCCCO)ccc2N1C(=O)c1ccc2ccccc2c1` (stereo partly specified), 2.76.
Take `O=C(NCc1ccc(F)cc1)[C@H]1C[C@H]2C(=O)N3CCC[C@H]3C(=O)N2[C@H]1c1ccc(O)cc1`: the z-score is 0.552.
On the same count and under the same terms, with `N#Cc1ccc(NN2C(C(O)C3CC=CCC3)C=CC3C(=O)N(c4ccccc4)C(=O)C32)cc1` (stereo unspecified) the figure was -0.795; with `CCCNC(=O)[C@@]1(c2ccc([N+](=O)[O-])cc2)CC(=O)N(C(C)C)[C@@H]1c1ccc(CO)cc1`, -0.534.
Same read-out and setting: with `CC(C)N1C(=O)C[C@@](C(=O)NCCN2CCOCC2)(c2ccc([N+](=O)[O-])cc2)[C@H]1c1ccc(CO)cc1` the figure was 0.0432.
Still for that read-out and setting: with `C[N+](C)(C)CCCC[C@@H]1NC(=O)[C@H]2C[C@@H](C(=O)NCCCCCNC(=O)CS)[C@@H](c3cccc(OCCO)c3)N2C1=O` the figure was 1.09.
As for `[N-]=[N+]=Nc1ccccc1[C@@H]1OC(c2ccc(OCCCO)cc2)=N[C@]1(Cc1ccccc1)C(=O)NCCN1CCOCC1`, the z-score worked out at 0.153.
Molecule `CCOC(=O)C[C@H]1[C@H](OC(=O)c2ccccc2-c2ccccc2)[C@@H](NC(=O)C2CCCCC2)c2cc(OCCCO)ccc2N1C(=O)c1ccc2ccccc2n1` yielded a z-score of -0.28.
The same measure, in the same setting: with `NC(=O)N1C(=O)C2C(C1=O)C1C=C(CCCO)C2C(c2ccc(CN3CCCC3)cc2)N1Cc1sc2ccccc2c1Cl` (stereo unspecified) the figure was 0.916.
The same measure, in the same setting: then `CC(C)(C)N1CC=CC23O[C@@H]4/C=C\CCCOC(=O)C4[C@H]2C(=O)N(CCCO)[C@@H]3C1=O` (stereo partly specified), with -0.794.
Still for that read-out and setting: with `CC(C)N1C(=O)c2ccccc2[C@](C)(C(=O)NCC(F)(F)F)[C@@H]1c1ccc(CO)cc1` the figure was 0.686; with `COc1ccc(C#Cc2ccc3c(c2)[C@]2(C(=O)N3)[C@H](C(=O)O)[C@H]3C(=O)O[C@H](c4ccccc4)[C@H](c4ccccc4)N3[C@@H]2c2ccccc2OCCO)cc1`, -3.99; with `CCCCCC1=C2CNC(Cc3ccccc3)(C(=O)OC)C=C2C(C)C1=O` (stereo unspecified), 1.14.
`CCCCCCc1nc(-c2ccc(-c3ccc(Cl)c(Cl)c3)o2)cc2c1[Si](C(C)C)(C(C)C)OC2` registered a z-score of -1.24.
For `COC(=O)[C@H](Cc1ccccc1)N1CC2=CCCC=C[C@@H]2[C@H]1[C@H](O)Cc1ccccc1`, the z-score is -0.866.
The molecule `COC(=O)[C@@]1(Cc2ccc(F)cc2)[C@H]2c3cc(C(=O)N4CCCC4)n(CCc4ccccn4)c3C[C@H]2CN1C(=O)c1ccccc1` gave a z-score of 1.98.
As for `O=C1N(CCS(=O)(=O)c2ccccc2)c2ccccc2C[C@]12N=C(c1ccc(OCCCO)cc1)O[C@@H]2c1ccccc1`, the z-score was -0.484.
On the same count and under the same terms, then `C=CCN1C(=O)[C@]2(O[C@H](CCn3cc([C@H](O)c4ccccc4)nn3)[C@@H]([Si](C)(C)c3ccc(OC)cc3)[C@@H]2C)c2cc(NC(=O)c3ccc(OC)cc3)ccc21`, with 3.48.
The same measure, in the same setting: then `C=C(COC)C(=O)CC[C@@H](OC(C)=O)c1ccccc1OCCO`, with 0.143; and `COC(=O)[C@@]1(Cc2ccc(F)cc2)[C@H]2c3cc(C(=O)N4CCCC4)n(Cc4ccccn4)c3C[C@H]2CN1C(=O)c1ccccc1`, with 1.51.
In turn, `C=CCOC(=O)[C@@H]1[C@H]2C(=O)O[C@H](c3ccccc3)[C@H](c3ccccc3)N2[C@H](c2ccc(OCCOC(=O)[C@H]3C[C@H]4C(=O)NCC(=O)N4[C@H]3c3cccc(OCCO)c3)cc2)[C@@]12C(=O)Nc1ccc(I)cc12` returned a z-score of -1.05.
`COC(=O)C[C@H]1O[C@@]2(C[C@@H]1[Si](C)(C)C)C(=O)N(C)c1ccccc12`: the z-score turned out to be 1.23.
For `CN(C)CCCC[C@@H]1NC(=O)[C@@H]2C[C@H](C(=O)NCCCCCCNC(=O)CS)[C@H](c3ccc(O)cc3)N2C1=O`, the z-score is -0.175.
In turn, `CCOC(=O)C1=CC[C@@H](c2ccc(OC)cc2)N(S(=O)(=O)c2ccc(C)cc2)[C@H]1CC` displayed a z-score of 5.4.
Molecule `C=C(CCCC)/C(=C/C[C@H](OC(=O)c1ccncc1)c1ccc(OCCO)cc1)c1cnc2ccccc2c1` returned a z-score of 1.98.
As for `COC(=O)[C@@]1(Cc2ccc(F)cc2)[C@H]2c3cc(C(=O)N4CCCC4)n(Cc4cc(F)cc5c4OCOC5)c3C[C@H]2CN1C(=O)c1ccccc1`, the z-score worked out at 3.05.
On the same count and under the same terms, with `C=C(CCCC)C(=O)CC[C@H](OC(=O)c1ccccc1-c1ccccc1C(=O)O)c1ccc(OCCO)cc1` the figure was 0.236; with `C[N+](C)(C)CCCCNC(=O)[C@H]1C[C@H]2C(=O)N[C@@H](Cc3ccccc3)C(=O)N2[C@H]1c1cccc(OCCO)c1`, -0.559.
